Screens as filed in PubChem BioAssay.
Methyltransferases – Primary Screen for Target Class Profiling of Small Molecule Inhibitors of Methyltransferases; purified enzyme, MTase-Glo SAH luminescence; active compounds read low; calls only at 40 µM; hit rate 3.9% among 25,000; call rule not given here
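Each enzyme was assayed with SAM and its substrate. SAH formation detected by MTase-Glo luminescence; single-point 40 uM screen[…].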
Large screens that a line does not name were inactive; ! = a repeat was not active. The full list was thinned out, with hits kept by preference.

C=C[C@](C)(CC/C=C(\C)C(=O)O)O[C@@H]1OC[C@H](O)[C@H](O)[C@H]1O	Methyltransferases active
CCOC(=O)c1cc2n(n1)CC(C)(C(=O)NCc1ccccc1OC)N(c1ccc(OCC)cc1)C2=O (stereo unspecified)	none
Clc1cccc(-c2nnn3c2nc(NCc2ccc4c(c2)OCO4)c2ccccc23)c1	none
CCCn1c(=O)c2ccccc2n2c(=O)n(CC(=O)NCc3ccc(OC)cc3)nc12	none
CN1CCN(c2nc3c(-c4cccc(F)c4)nnn3c3ccc(Cl)cc23)CC1	none
CCOc1ccc(CCNC(=O)CCc2nnc3n(CC(C)C)c(=O)c4ccccc4n23)cc1	none
COc1cc(C(=O)N2CCC(N3CCN(C)CC3)CC2)ccc1Nc1ncc2c(n1)N(C)c1ccccc1C(=O)N2C	none
COC(=O)c1cc2n(n1)CC(C)(C(=O)NC1CCC(C)CC1)N(Cc1ccccc1OC)C2=O (stereo unspecified)	none
C[C@H](Nc1cc2c(-c3ccc4c(c3)OCO4)noc2cn1)c1ccccc1	Methyltransferases active
CC(=O)Nc1c2n(c3ccccc13)CC(C)(C(=O)NC1CCCCC1)N(Cc1ccco1)C2=O (stereo unspecified)	none
CC(C)OCCCNC(=O)c1ccc2c(=O)[nH]c3c(C(=O)NC4CCCC4)sc(=S)n3c2c1	none
CCCn1c(=O)c2ccc(C(=O)NCC(C)C)cc2n2c(=O)n(Cc3ccccc3F)nc12	none
Cc1ccc(-c2cn3c(n2)N(S(C)(=O)=O)CCC3)cc1	none
CCC1C(=O)N(C)c2cnc(Nc3ccc(C(=O)NC4CCN(C)CC4)cc3OC)nc2N1C1CCCC1 (stereo unspecified)	Methyltransferases active
CCC(C)NC(=O)c1ccc2c(=O)n(CC(C)C)c3nn(Cc4ccc(F)cc4Cl)c(=O)n3c2c1 (stereo unspecified)	none
CC1=C2C3OC(=O)C(C)C3(O)CCC2(C)CCC1=O (stereo unspecified)	none
C=C1CC[C@H]2C(=C)CC[C@H]3C(=C)C(=O)O[C@@H]3[C@@H]12	none
CC(CN1C(=O)c2cc(-c3ccco3)nn2CC1(C)C(=O)NC1CCCCCC1)c1ccccc1 (stereo unspecified)	none
C=C1CC[C@@H](O)[C@]2(C)C[C@H]3OC(=O)C(=C)[C@H]3CC12 (stereo partly specified)	none
COc1ccc2cc3n(c2c1)CC(C)(C(=O)NCC1CCCO1)N(CCc1ccc(Cl)cc1)C3=O (stereo unspecified)	none
CCC1c2ccc(C)n2CCN1C(=O)NCc1ccc(C)cc1 (stereo unspecified)	none
O=C(NCCc1ccccc1)c1ccc2c(=O)[nH]c3c(C(=O)NCC4CCCO4)sc(=S)n3c2c1 (stereo unspecified)	Methyltransferases active
CCC(C)NC(=O)c1ccc2c(=O)n(CC(C)C)c3nn(CC(=O)NC4CCCC4)c(=O)n3c2c1 (stereo unspecified)	none
CCCCNC(=O)CCc1nnc2n(Cc3ccc(Cl)cc3)c(=O)c3ccccc3n12	none
CCN1C(=O)c2cc(C(=O)NCCCN3CCN(C)CC3)nn2CC1(C)C(=O)NC1CCCC1 (stereo unspecified)	none
C=C[C@H]1[C@H](O[C@@H]2O[C@H](CO)[C@@H](O)[C@H](O)[C@H]2O)OC=C(C(=O)OC)[C@H]1CC(=O)O	none
O=C(CCn1ccc2cc(S(=O)(=O)N3CCCC3)ccc21)NCCC1=CCCCC1	none
Cc1cccc(-c2n[nH]n3c2nc(=O)c2ccc(C(=O)NCc4ccccc4)cc23)c1	none
COc1cc(OC)cc(C(=O)Nc2ccc(Cl)c(-c3nc4ccc(N(C)C)cc4[nH]3)c2)c1	Methyltransferases active
C[C@@H]1O[C@@H](O[C@H]2[C@@H]3C=CO[C@@H](O[C@@H]4O[C@H](CO)[C@@H](O)[C@H](O)[C@H]4O)[C@@H]3[C@@]3(CO)O[C@@H]23)[C@H](O)[C@H](OC(=O)/C=C/c2ccccc2)[C@H]1O	none
C[C@@H](Oc1cc(-c2cnn(C3CCNCC3)c2)cnc1N)c1c(Cl)ccc(F)c1Cl	Methyltransferases active!
CCCCCc1ccc(/C=C/C(=O)Nc2cc(Cl)ccc2C(=O)O)cc1	Methyltransferases active
Nc1ncnc2c1c(-c1ccc(Oc3ccccc3)cc1)nn2[C@@H]1CCCNC1	Methyltransferases active
O=C(CCc1nnc2n(Cc3ccc(F)cc3)c(=O)c3ccccc3n12)NCCN1CCOCC1	none
Cc1cccc(N2C(=O)c3cc4sccc4n3CC2(C)C(=O)NC2CCCC(C)C2C)c1C (stereo unspecified)	none
CCOCCCN1C(=O)c2ccc(-c3ccco3)n2CC1(C)C(=O)NC1CCCC1 (stereo unspecified)	none
CCOC(=O)c1cc2n(n1)CC(C)(C(=O)NC1CCC(C)CC1)N(Cc1ccc3c(c1)OCO3)C2=O (stereo unspecified)	none
COc1c(CCC(=O)O)cccc1O[C@@H]1O[C@H](CO)[C@@H](O)[C@H](O)[C@H]1O	Methyltransferases active
C=C[C@H]1[C@H](O[C@@H]2O[C@H](CO)[C@@H](O)[C@H](O)[C@H]2O)OC=C2C(=O)OCC[C@]21O	none
CCOC(=O)CNC(=O)N1Cc2c(sc3c2CCCC3)-n2cccc2C1C(C)C (stereo unspecified)	none
COc1ccc(CCNC(=O)c2cc3n(n2)CC(C)(C(=O)NCCC(C)C)N(C)C3=O)cc1OC (stereo unspecified)	none
CN(C)C[C@H]1C[C@@H](CO)CN(C(=O)c2csc(Cc3ccccc3)n2)C1	none
COc1ccc(OC)c(-c2ccc(NC(=O)c3ccncc3F)cc2)c1	none
Cc1cc2c(cc3n2CC(C)(C(=O)NC2CCCCCC2)N(Cc2cccc(F)c2)C3=O)o1 (stereo unspecified)	none
Cc1ccc(NC(=O)c2sc(=S)n3c2[nH]c(=O)c2cc(Cl)ccc23)c(C)c1	none
C=Cc1ccc(Cn2nc3n(CCC)c(=O)c4ccc(C(=O)NCC(C)C)cc4n3c2=O)cc1	none
CC(C)(C)c1cc2n(n1)CC(C)(C(=O)NC1CCCCCC1)N(Cc1ccccc1)C2=O (stereo unspecified)	none
CCCn1c(=O)c2ccc(C(=O)NC(C)C)cc2n2c(SCC(=O)NC(C)(C)C)nnc12	none
COCCCNC(=O)C1(C)Cn2nc(-c3ccccc3)cc2C(=O)N1Cc1ccc(Cl)cc1 (stereo unspecified)	none
COc1ccc(CN2CCCC3(CC(c4cccc(C(F)(F)F)c4)=NO3)C2)cc1 (stereo unspecified)	none
NC(=O)c1cccc2[nH]c(-c3ccc([C@@H]4CCCN4)cc3F)nc12	Methyltransferases active
CCn1c(=O)n(CC)c2cc(S(=O)(=O)Nc3ccccc3OC)ccc21	none
Cc1ccc(NC(=O)CSc2nnc3n(CCCOC(C)C)c(=O)c4ccccc4n23)cc1	none
COc1cccc(-c2ccc(NC(=O)C3CCCN3C(=O)CNC(C)=O)cc2)c1 (stereo unspecified)	none
OC[C@H]1O[C@@H](Oc2cc(O)cc(/C=C/c3ccc(O)cc3)c2)[C@H](O)[C@@H](O)[C@@H]1O	Methyltransferases active!
COC(=O)C1=COC(OC2OC(CO)C(O)C(O)C2O)C2C(C)C(OC(C)=O)C(OC(=O)c3ccccc3)C12 (stereo unspecified)	none
CC(C)c1ccc(-c2cc3n(n2)CC(C)(C(=O)NC2CCCCC2)N(Cc2cccs2)C3=O)cc1 (stereo unspecified)	none
Cc1ccc(Cn2nc3n(C(C)C)c(=O)c4ccc(C(=O)NC5CCCCC5)cc4n3c2=O)cc1	none
CCN(CCCNC(=O)CCCc1nnc2n3nc(-c4ccccc4)nc3c3ccccc3n12)c1ccccc1	none
COc1ccccc1NC(=O)c1sc(=S)n2c1[nH]c(=O)c1cc(Cl)ccc12	none
CC1CCCCC1NC(=O)C1(C)Cn2c(cc3occc32)C(=O)N1CCc1ccccc1 (stereo unspecified)	none
O=c1cc(-c2ccccc2)oc2c(O)c(O)ccc12	none
CCOc1cc(CNC(=O)c2cc3n(n2)CC(C)(C(=O)NCc2ccc(C)cc2)N(C)C3=O)ccc1OC (stereo unspecified)	none
CC1CCN(CCCNC(=O)CCc2nnc3n(Cc4ccc(F)cc4)c(=O)c4ccccc4n23)CC1	Methyltransferases active
